Some test systems named below: SR leukemia; RPMI-8226 leukemia; OVCAR-8 ovarian; OVCAR-5 ovarian; OVCAR-4 ovarian; SK-OV-3 ovarian; IGROV1 ovarian; OVCAR-3 ovarian; HS 578T breast; NCI/ADR-RES ovarian.
Holding throughout (assay): NCI-60 one-dose screen, 48 h (100 = growth as untreated, 0 = no growth, -100 = all killed)
Holding throughout (details): 10 µM unless noted

Molecules are shown by their SMILES. The panel holds about 83,000 compounds, 20% with a hit somewhere; the sample as a whole holds those more often.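 48-hour exposure, single concentration, 96-well plates; percent growth endpoint where 0 means no net growth. Active: below 10.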 Unmarked numbers belong to inactive results. The source made the active and inactive calls.

As to `COc1ccc2c(c1)c(-c1nc(-c3c[nH]c4ncccc34)cs1)cn2CCCN1CCOCC1`, the growth in the assay on SR leukemia was 6.64% (active); with RPMI-8226 leukemia, 0.661% (active); in the assay on OVCAR-8 ovarian, 25.3%; in the assay on OVCAR-5 ovarian, 68.1%; in the assay with OVCAR-4 ovarian, 41.5%; in the assay with SK-OV-3 ovarian it was 51.8%. In addition, the growth in the assay on IGROV1 ovarian is 22.9%; in the assay with OVCAR-3 ovarian, 44%; in the assay on HS 578T breast it was 2.12% (active); in the assay with NCI/ADR-RES ovarian, 43.4%.

As to `C[n+]1ccc(CCc2c[nH]c3ccccc23)cc1`, the growth in the assay on SR leukemia is 83.8%; in the assay on RPMI-8226 leukemia, 94%; in the assay with OVCAR-8 ovarian, 107%; in the assay on OVCAR-5 ovarian, 86.5%; in the assay with OVCAR-4 ovarian, 99.4%; with SK-OV-3 ovarian, 77.3%. Also, the growth in the assay with IGROV1 ovarian is 87.7%; in the assay with OVCAR-3 ovarian, 107%; in the assay on HS 578T breast, 104%; in the assay on NCI/ADR-RES ovarian, 105%.

With `C=C1C(=O)O[C@H]2[C@H]1CC/C(COC(=O)/C=C\C(=O)NCc1ccc(Cn3c(=O)sn(CCCCC)c3=O)cc1)=C\CC[C@@]1(C)O[C@@H]21`, the growth with SR leukemia was 59.7%; in the assay on RPMI-8226 leukemia, 8.85% (active); in the assay with OVCAR-8 ovarian, 84.5%; in the assay with OVCAR-5 ovarian it was 89%; in the assay on OVCAR-4 ovarian it was 84.6%; with SK-OV-3 ovarian, 111%. The growth in the assay with IGROV1 ovarian is 58%; in the assay on OVCAR-3 ovarian, 36%; in the assay on HS 578T breast, 98.2%; in the assay on NCI/ADR-RES ovarian, 98.8%.

`O=C1c2ccccc2C(=O)C1c1ccc(Br)cc1`: the growth in the assay with SR leukemia is 97.3%; with RPMI-8226 leukemia, 82.9%; with OVCAR-8 ovarian it was 102%; in the assay with OVCAR-5 ovarian it was 107%; in the assay on OVCAR-4 ovarian, 98.8%; with SK-OV-3 ovarian it was 111%. Also, the growth was 104% in the assay with IGROV1 ovarian, 116% in the assay with OVCAR-3 ovarian, 99.3% in the assay on HS 578T breast and 91.9% in the assay on NCI/ADR-RES ovarian.

In the case of `C=CN(C(=O)N1CCN(c2cc3c(cc2F)c(=O)c(C(=O)O)cn3C2CC2)CC1)c1nc(-c2ccc(OC)cc2)cs1`, the growth in the assay on SR leukemia was 20.4%; in the assay with RPMI-8226 leukemia, -6.11% (active); in the assay with OVCAR-8 ovarian, 14.3%; in the assay with OVCAR-5 ovarian, 33.8%; in the assay with OVCAR-4 ovarian, 35.3%; in the assay on SK-OV-3 ovarian it was 17.6%. For the same molecule, the growth is 39.6% in the assay with IGROV1 ovarian, 13.7% in the assay on OVCAR-3 ovarian, 20.3% in the assay with HS 578T breast and 37.6% with NCI/ADR-RES ovarian.

Take `O=C(Cc1ccc(/C=C/C(=O)c2ncc[nH]2)cc1)Nc1cc(C(F)(F)F)cc(C(F)(F)F)c1`: the growth in the assay on SR leukemia was 41.1%; with RPMI-8226 leukemia it was -18% (active); in the assay with OVCAR-8 ovarian, 87.1%; in the assay with OVCAR-5 ovarian, 103%; with OVCAR-4 ovarian, 100%; in the assay with SK-OV-3 ovarian it was 105%. Besides, the growth in the assay with IGROV1 ovarian is 84.4%; in the assay with OVCAR-3 ovarian, 59.3%; in the assay with HS 578T breast, 87.6%; in the assay with NCI/ADR-RES ovarian it was 102%.

Regarding `COc1ccc(/C=C/c2ccc3ccccc3n2)c(OC)c1`, the growth with SR leukemia was 29.4%; in the assay with RPMI-8226 leukemia, 74.7%; with OVCAR-8 ovarian, 92.5%; with OVCAR-5 ovarian, 86.5%; with OVCAR-4 ovarian, 95.9%; in the assay with SK-OV-3 ovarian, 88.6%. The growth in the assay with IGROV1 ovarian is 59.9%; in the assay with OVCAR-3 ovarian, 74%; in the assay on HS 578T breast, 85.5%; in the assay with NCI/ADR-RES ovarian, 49.7%.

For the molecule `NNCCc1ccc(NC(=O)CCCc2ccc(C(=O)Nc3ccccc3N)cc2)cc1`, the growth in the assay on SR leukemia was 55.2%; with RPMI-8226 leukemia, 41.8%; in the assay on OVCAR-8 ovarian, 45.6%; in the assay with OVCAR-5 ovarian, 74%; in the assay with OVCAR-4 ovarian, 70.1%; in the assay on SK-OV-3 ovarian it was 79.3%. Moreover, the growth in the assay on IGROV1 ovarian is 86.8%; with OVCAR-3 ovarian, 75%; in the assay with HS 578T breast, 77.8%; in the assay with NCI/ADR-RES ovarian it was 85%.

For the molecule `COc1cccc(/C=N/NC(=O)c2ccccc2N2CCCC2)c1O`, the growth with SR leukemia was 77.4%; in the assay with RPMI-8226 leukemia, -1.83% (active); in the assay on OVCAR-8 ovarian, 54.9%; with OVCAR-5 ovarian, 57.9%; with OVCAR-4 ovarian, 18%; in the assay on SK-OV-3 ovarian it was 63.6%. Besides, the growth in the assay with IGROV1 ovarian is -24.3% (active); in the assay on OVCAR-3 ovarian, -4.45% (active); in the assay on HS 578T breast it was 87.3%; in the assay on NCI/ADR-RES ovarian, 13.6%.

On to `NC(=O)c1cnc(Nc2cccc(N)c2)nc1NCCCNC(=O)C1CCC1`, for which the growth was 77.1% in the assay with SR leukemia; 97.3% in the assay on RPMI-8226 leukemia; 71.1% with OVCAR-8 ovarian; 119% in the assay on OVCAR-5 ovarian; 88.5% with OVCAR-4 ovarian; 27.1% in the assay on SK-OV-3 ovarian. Besides, the growth with IGROV1 ovarian is 65.8%; in the assay on OVCAR-3 ovarian it was 82.6%; in the assay on HS 578T breast, 72.8%; in the assay with NCI/ADR-RES ovarian it was 108%.

On to `CSc1nc(C)c([N+](=O)[O-])c(N)n1`, for which the growth in the assay on SR leukemia is 96.3%; with RPMI-8226 leukemia, 78.4%; in the assay on OVCAR-8 ovarian it was 100%; with OVCAR-5 ovarian, 118%; in the assay with OVCAR-4 ovarian, 104%; with SK-OV-3 ovarian it was 85.1%. Besides, the growth with IGROV1 ovarian was 110%; with OVCAR-3 ovarian it was 114%; in the assay on HS 578T breast it was 104%; with NCI/ADR-RES ovarian it was 102%.

Regarding `CCCC(CC)(C(=O)Nc1ccc2nc(C)cc(N)c2c1)C(=O)Nc1ccc2nc(C)cc(N)c2c1`, the growth with SR leukemia is 96.1%; with RPMI-8226 leukemia it was 100%; with OVCAR-8 ovarian, 103%; in the assay with OVCAR-5 ovarian, 85.1%; in the assay with OVCAR-4 ovarian it was 83.8%; with SK-OV-3 ovarian, 93.1%. For the same molecule, the growth in the assay on IGROV1 ovarian was 111%; in the assay with OVCAR-3 ovarian, 108%; with HS 578T breast, 106%; in the assay with NCI/ADR-RES ovarian, 109%.

Regarding `O=C(N=Nc1c(O)[nH]c2ccccc12)Nc1ccc(F)cc1`, the growth in the assay with SR leukemia was 84.2%; with RPMI-8226 leukemia it was 91%; in the assay on OVCAR-8 ovarian, 96.7%; in the assay on OVCAR-5 ovarian, 90.4%; in the assay with OVCAR-4 ovarian, 103%; in the assay on SK-OV-3 ovarian it was 80.5%. For the same molecule, the growth in the assay with IGROV1 ovarian was 85.2%; in the assay on OVCAR-3 ovarian, 102%; in the assay with HS 578T breast, 96.2%; in the assay on NCI/ADR-RES ovarian, 104%.

The values are drawn from PubChem BioAssay (NCI).
